From PubChem BioAssay (EPA / NIEHS)
Records with an inconclusive call do not appear. Some compounds were tested as several samples or in several runs, with calls that do not always agree. Calls of active or inactive are those of the source. The calls were made as follows, unless noted: active = hit-call score of the fitted dose curve at least 0.9, where 1 is the maximum; inactive = score below 0.9.

Legend:
[1] = biological target: Transcription factor E2F1 (Homo sapiens) (UniProt Q01094); assay: ATG_E2F_CIS: Attagene CIS-FACTORIAL HepG2 Assay for human E2F Transcription Factor 1 (AID 2282935); conditions: HepG2 Attagene cis-reporter, E2F reporter RNA transcripts; actives raise or lower the signal
Transcription factor E2F1 (Homo sapiens), sequence (Q01094 whole entry, looked up): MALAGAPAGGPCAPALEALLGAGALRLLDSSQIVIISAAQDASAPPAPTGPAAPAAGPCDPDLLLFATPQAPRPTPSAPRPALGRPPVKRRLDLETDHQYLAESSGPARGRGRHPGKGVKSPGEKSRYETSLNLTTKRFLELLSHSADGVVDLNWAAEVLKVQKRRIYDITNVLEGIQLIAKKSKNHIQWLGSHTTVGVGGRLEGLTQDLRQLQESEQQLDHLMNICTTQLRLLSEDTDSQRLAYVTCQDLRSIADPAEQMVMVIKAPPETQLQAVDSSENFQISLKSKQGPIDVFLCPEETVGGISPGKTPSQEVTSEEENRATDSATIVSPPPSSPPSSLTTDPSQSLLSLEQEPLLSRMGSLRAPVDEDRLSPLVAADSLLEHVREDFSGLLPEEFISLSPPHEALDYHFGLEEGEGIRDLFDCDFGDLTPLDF
Summary of the method: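 In this cis-factorial format, endogenous factor activity drives transfected reporters in HepG2; transcripts collected at 24 h are quantified by fluorescence after RT-PCR and capillary separation.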

[2] = ATG_M_61_CIS: Attagene CIS-FACTORIAL HepG2 Assay for M61 Transcription Factor (Internal Marker) (AID 2282937); conditions: HepG2 Attagene CIS-FACTORIAL M61 internal marker reporter; actives raise or lower the signal
Summary of the method: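 Readout is reporter mRNA by RT-PCR, fluorescent primer extension and capillary electrophoresis, with gain or loss fitted relative to DMSO. Transfected HepG2 cells carrying endogenous-TF-driven cis reporters were exposed to chemicals for 24 hours.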

[3] = ATG_GRE_CIS: Attagene CIS-FACTORIAL HepG2 Assay for human Glucocorticoid Response Elements (GRE) (AID 2282947); conditions: HepG2 GRE cis-reporter, Attagene multiplex mRNA; actives raise or lower the signal
Summary of the method: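 HepG2, transient cis-reporter transfection, 24 h. Reporter mRNA: RT-PCR then CE, fluorescence. Fit both directions vs DMSO.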

[4] = ATG_ISRE_CIS: Attagene CIS-FACTORIAL HepG2 Assay for human Interferon Regulatory Factor 1 (IRF1) binding to an Interferon-Stimulated Response Element (ISRE) (AID 2282948); conditions: HepG2 ISRE cis-reporter (Attagene), mRNA transcription readout; actives raise or lower the signal
Summary of the method: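 Endogenous transcription factor activity read as reporter transcript abundance via RT-PCR and capillary electrophoresis. HepG2 cells transiently transfected, 24 h chemical exposure. Gain or loss fitted against DMSO baseline.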

[5] = biological target: Hypoxia-inducible factor 1-alpha (Homo sapiens) (UniProt Q16665); assay: ATG_HIF1a_CIS: Attagene CIS-FACTORIAL HepG2 Assay for human Hypoxia Inducible Factor 1 (HIF1A) (AID 2282951); conditions: HepG2 Attagene cis-factorial HIF1a reporter transcription; actives raise or lower the signal
Hypoxia-inducible factor 1-alpha (Homo sapiens), sequence (Q16665 whole entry, looked up): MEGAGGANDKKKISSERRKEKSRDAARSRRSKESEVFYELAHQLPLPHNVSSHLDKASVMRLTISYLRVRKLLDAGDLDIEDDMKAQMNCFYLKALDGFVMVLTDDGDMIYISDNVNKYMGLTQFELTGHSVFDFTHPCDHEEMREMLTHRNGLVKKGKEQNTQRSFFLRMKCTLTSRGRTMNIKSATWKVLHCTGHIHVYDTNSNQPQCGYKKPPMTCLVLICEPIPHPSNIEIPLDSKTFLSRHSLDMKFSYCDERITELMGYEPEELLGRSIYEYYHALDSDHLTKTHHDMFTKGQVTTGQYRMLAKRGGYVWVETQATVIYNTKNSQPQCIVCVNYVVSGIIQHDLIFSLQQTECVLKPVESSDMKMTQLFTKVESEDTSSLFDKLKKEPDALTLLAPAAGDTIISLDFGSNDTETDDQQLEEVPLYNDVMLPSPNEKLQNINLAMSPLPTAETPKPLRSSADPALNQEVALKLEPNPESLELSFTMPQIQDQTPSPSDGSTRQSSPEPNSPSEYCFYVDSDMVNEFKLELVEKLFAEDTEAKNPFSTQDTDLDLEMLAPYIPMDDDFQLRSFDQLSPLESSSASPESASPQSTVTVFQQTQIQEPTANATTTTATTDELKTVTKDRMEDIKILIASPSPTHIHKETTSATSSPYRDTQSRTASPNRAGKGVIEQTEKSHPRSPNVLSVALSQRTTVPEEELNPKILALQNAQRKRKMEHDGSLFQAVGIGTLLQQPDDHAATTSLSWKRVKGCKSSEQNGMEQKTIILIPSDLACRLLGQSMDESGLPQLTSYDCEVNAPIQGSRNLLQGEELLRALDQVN
Summary of the method: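 Activity is fitted in both directions relative to DMSO. Reporter transcripts are read by RT-PCR, fluorescent primer extension and capillary electrophoresis after 24 h chemical treatment. The cells are HepG2 carrying transiently transfected cis-element-driven reporter units responding to endogenous factors.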

[6] = biological target: Hepatocyte nuclear factor 6 (Homo sapiens) (UniProt Q9UBC0); assay: ATG_HNF6_CIS: Attagene CIS-FACTORIAL HepG2 Assay for human Hepatocyte Nuclear Factor 6 (HNF6) (AID 2282952); conditions: HepG2 Attagene cis-factorial HNF6 reporter transcription; actives raise or lower the signal
Hepatocyte nuclear factor 6 (Homo sapiens), sequence (Q9UBC0 whole entry, looked up): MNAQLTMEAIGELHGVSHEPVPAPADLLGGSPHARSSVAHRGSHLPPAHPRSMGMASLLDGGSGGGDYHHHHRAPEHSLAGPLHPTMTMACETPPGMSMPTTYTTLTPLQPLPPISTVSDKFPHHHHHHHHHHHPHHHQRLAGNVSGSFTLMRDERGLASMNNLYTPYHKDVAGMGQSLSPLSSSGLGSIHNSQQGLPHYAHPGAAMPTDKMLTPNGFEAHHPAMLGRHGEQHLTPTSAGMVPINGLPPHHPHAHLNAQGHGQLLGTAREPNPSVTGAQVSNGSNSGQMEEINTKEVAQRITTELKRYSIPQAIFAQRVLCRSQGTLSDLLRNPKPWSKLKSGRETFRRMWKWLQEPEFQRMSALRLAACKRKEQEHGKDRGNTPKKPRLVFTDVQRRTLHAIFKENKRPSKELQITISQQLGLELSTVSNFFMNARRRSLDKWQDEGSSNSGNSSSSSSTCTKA
Summary of the method: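 Endogenous factor activity read in transiently transfected HepG2 via promoter-regulated reporter transcripts. RNA harvested 24 h post-dosing, reverse-transcribed, PCR-amplified, FAM-labelled, HpaI-digested and resolved by capillary electrophoresis; fitted in both directions against DMSO.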

[7] = ATG_MRE_CIS: Attagene CIS-FACTORIAL HepG2 Assay for human Metal Responsive Element (MRE) (AID 2282954); conditions: HepG2 MRE cis-reporter transcription, Attagene multiplex; actives raise or lower the signal
Summary of the method: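 Readout: capillary electrophoresis of 6-FAM-labelled, HpaI-digested RT-PCR reporter products. System: HepG2 cells carrying transient multiplexed cis reporters, dosed 24 h. Analysis: bidirectional fit, DMSO baseline.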

[8] = ATG_PPRE_CIS: Attagene CIS-FACTORIAL HepG2 Assay for human Peroxisome Proliferator-activated Response Element (PPRE) (AID 2282958); conditions: HepG2 PPRE cis-element reporter, Attagene transcription factor profiling; actives raise or lower the signal
Summary of the method: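 Endogenous PPRE-driven transcription is measured in HepG2 cells carrying transfected multi-reporter constructs. Reporter transcripts are quantified by RT-PCR, HpaI digestion and capillary electrophoresis 24 h after dosing. DMSO baseline, bidirectional fit.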

[9] = ATG_TCF_b_cat_CIS: Attagene CIS-FACTORIAL HepG2 Assay for human T-Cell-Factor with beta-catenin (TCF/b-cat) (AID 2282965); conditions: HepG2 TCF/beta-catenin cis-reporter transcription, actives raise or lower the signal
Summary of the method: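 HepG2 cells transiently transfected with multiple cis-promoter-regulated reporter transcription units, so endogenous transcription factor activity is measured. Reporter mRNA read 24 hours after dosing by RT-PCR, fluorescent labelling and capillary electrophoresis; bidirectional fitting against DMSO.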

[10] = biological target: Transcriptional activator Myb (Homo sapiens) (UniProt P10242); assay: ATG_Myb_CIS: Attagene CIS-FACTORIAL HepG2 Assay for human Myeloblastosis (Myb) Proto-Oncogene Transcription Factor (AID 2282986); conditions: HepG2 Attagene CIS-FACTORIAL Myb reporter transcription; actives raise or lower the signal
Transcriptional activator Myb (Homo sapiens), sequence (P10242 whole entry, looked up): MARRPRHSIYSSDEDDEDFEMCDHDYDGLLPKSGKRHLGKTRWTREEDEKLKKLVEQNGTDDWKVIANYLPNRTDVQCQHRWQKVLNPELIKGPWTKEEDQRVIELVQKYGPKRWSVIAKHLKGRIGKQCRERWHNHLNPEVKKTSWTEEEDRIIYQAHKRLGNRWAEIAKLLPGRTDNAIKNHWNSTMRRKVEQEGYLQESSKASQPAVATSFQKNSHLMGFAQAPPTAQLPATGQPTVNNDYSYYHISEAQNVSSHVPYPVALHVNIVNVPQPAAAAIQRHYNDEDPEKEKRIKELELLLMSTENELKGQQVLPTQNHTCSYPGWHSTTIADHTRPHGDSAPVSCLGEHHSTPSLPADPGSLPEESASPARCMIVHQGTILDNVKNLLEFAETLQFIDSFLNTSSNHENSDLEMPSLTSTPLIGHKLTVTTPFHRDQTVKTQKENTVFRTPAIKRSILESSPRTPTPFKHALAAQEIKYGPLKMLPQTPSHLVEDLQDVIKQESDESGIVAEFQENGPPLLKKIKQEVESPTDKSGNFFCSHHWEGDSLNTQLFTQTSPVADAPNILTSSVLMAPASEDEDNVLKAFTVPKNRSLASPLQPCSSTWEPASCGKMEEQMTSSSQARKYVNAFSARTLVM
Summary of the method: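 Reporter mRNA is quantified by RT-PCR and capillary electrophoresis 24 h after dosing HepG2 cells transfected with cis-regulated reporter units, which track endogenous transcription factor activity. Gain and loss of signal are fitted versus DMSO baseline.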

[11] = biological target: Retinoic acid receptor RXR-alpha (Homo sapiens) (UniProt P19793); assay: ATG_RXRa_TRANS: Attagene TRANS-FACTORIAL HepG2 Assay for human Retinoid X Receptor alpha (RXRa) (AID 2283012; active = hit-call score of the fitted dose curve at least 0.9, where 1 is the maximum)
Retinoic acid receptor RXR-alpha (Homo sapiens), sequence (P19793 whole entry, looked up, the tested form may be a part): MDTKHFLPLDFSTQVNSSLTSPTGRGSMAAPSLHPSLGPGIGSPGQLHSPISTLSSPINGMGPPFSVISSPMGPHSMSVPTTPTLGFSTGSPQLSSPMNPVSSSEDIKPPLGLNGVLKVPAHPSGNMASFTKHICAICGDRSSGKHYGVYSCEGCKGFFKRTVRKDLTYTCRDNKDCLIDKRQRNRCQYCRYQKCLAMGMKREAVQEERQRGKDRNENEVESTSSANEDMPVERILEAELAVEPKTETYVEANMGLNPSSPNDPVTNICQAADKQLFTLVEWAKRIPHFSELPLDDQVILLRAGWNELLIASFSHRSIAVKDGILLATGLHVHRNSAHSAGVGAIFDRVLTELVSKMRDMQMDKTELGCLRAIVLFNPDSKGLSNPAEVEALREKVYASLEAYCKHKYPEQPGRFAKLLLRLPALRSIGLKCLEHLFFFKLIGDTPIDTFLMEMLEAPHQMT
Summary of the method: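 Chimeric NR-GAL4 trans-activation in HepG2, 24 h treatment; reporter transcripts quantified by fluorescence on capillary electrophoresis, analysed for upward change from DMSO.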

[12] = ATG_PBREM_CIS: Attagene CIS-FACTORIAL HepG2 Assay for human Phenobarbital-responsive Enhancer Module (PBREM) (AID 2282955); conditions: HepG2 PBREM cis-reporter, Attagene multiplexed transcription; actives raise or lower the signal
Summary of the method: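 Endogenous transcription factor activity was read from reporter transcripts in transiently transfected human HepG2 liver cells after 24 h dosing. RT-PCR products were fluorescently labelled, HpaI-cut and sized by capillary electrophoresis; activity fitted bidirectionally against DMSO baseline.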

[13] = biological target: Nuclear respiratory factor 1 (Homo sapiens) (UniProt Q16656); assay: ATG_NRF1_CIS: Attagene CIS-FACTORIAL HepG2 Assay for human Nuclear Respiratory Factor 1 (NRF1) Orphan Gene (AID 2282987); conditions: HepG2 NRF1 cis-element reporter, Attagene multiplex; actives raise or lower the signal
Nuclear respiratory factor 1 (Homo sapiens), sequence (Q16656 whole entry, looked up): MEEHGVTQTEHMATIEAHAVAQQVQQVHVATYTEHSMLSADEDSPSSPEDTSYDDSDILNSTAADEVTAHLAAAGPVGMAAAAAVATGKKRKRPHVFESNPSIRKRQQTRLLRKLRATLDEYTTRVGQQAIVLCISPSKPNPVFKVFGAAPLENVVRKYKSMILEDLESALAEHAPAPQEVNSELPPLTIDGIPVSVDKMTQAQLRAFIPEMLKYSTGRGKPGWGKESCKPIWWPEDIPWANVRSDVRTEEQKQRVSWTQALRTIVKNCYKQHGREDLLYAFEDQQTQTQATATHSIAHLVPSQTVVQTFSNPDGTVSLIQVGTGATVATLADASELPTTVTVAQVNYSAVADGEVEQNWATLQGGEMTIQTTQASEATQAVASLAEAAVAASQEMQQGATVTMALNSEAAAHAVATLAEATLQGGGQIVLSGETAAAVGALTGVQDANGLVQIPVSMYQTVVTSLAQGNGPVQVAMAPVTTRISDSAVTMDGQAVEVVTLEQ
Summary of the method: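 Endogenous NRF1-driven reporter transcription in transfected HepG2 cells after 24 h treatment. Readout: RT-PCR products, 6-FAM labelled and resolved by capillary electrophoresis; changes fitted both directions relative to DMSO.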

[14] = biological target: Cellular tumor antigen p53 (Homo sapiens) (UniProt P04637); assay: TOX21_p53_BLA_p2_ratio: Tox21 HCT-116 p53 Agonism Beta-lactamase Assay, Ratio, Phase 2 (AID 2283592; active = hit-call score of the fitted dose curve at least 0.9, where 1 is the maximum)
Cellular tumor antigen p53 (Homo sapiens), sequence (P04637 whole entry, looked up): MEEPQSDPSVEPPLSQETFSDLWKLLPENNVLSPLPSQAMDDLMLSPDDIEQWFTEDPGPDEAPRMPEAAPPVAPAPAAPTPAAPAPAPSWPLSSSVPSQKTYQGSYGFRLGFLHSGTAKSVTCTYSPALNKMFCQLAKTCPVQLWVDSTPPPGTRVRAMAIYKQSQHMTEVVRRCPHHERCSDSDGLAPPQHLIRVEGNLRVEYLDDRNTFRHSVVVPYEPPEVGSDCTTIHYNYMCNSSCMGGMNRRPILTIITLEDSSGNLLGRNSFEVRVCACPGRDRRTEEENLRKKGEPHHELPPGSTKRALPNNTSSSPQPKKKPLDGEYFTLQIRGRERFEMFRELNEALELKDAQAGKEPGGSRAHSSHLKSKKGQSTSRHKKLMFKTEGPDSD
Summary of the method: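 Read-out is the blue/green (460/530 nm, 405 nm excitation) ratio after 2 h CCF4-AM loading, fitted as gain versus DMSO. Compounds, pinned at 217-fold dilution from DMSO stocks, stayed 16 h on HCT-116 beta-lactamase reporter cells seeded 5 h earlier.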

[15] = biological target: Cellular tumor antigen p53 (Homo sapiens) (UniProt P04637); assay: TOX21_p53_BLA_p3_ratio: Tox21 HCT-116 p53 Agonism Beta-lactamase Assay, Ratio, Phase 3 (AID 2283596; active = hit-call score of the fitted dose curve at least 0.9, where 1 is the maximum)
Summary of the method: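 Cells were seeded at 4000/well, rested 5 h at 37C, then dosed with DMSO compound solutions (217-fold dilution) for 16 h. CCF4-AM substrate was loaded for 2 h at room temperature, and the 460/530 nm emission ratio was fitted for gain of signal versus DMSO.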

[16] = biological target: Cellular tumor antigen p53 (Homo sapiens) (UniProt P04637); assay: TOX21_p53_BLA_p5_ratio: Tox21 HCT-116 p53 Agonism Beta-lactamase Assay, Ratio, Phase 5 (AID 2283599; active = hit-call score of the fitted dose curve at least 0.9, where 1 is the maximum)
Summary of the method: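 HCT-116 cells carrying a p53-inducible beta-lactamase reporter were seeded at 4000 cells/well and dosed after 5 h with compound in DMSO (217-fold dilution). After 16 h at 37C, CCF4-AM substrate was added for 2 h, and the 460/530 nm emission ratio was scored as gain-of-signal versus DMSO.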

[17] = biological target: Cellular tumor antigen p53 (Homo sapiens) (UniProt P04637); assay: TOX21_p53_BLA_p4_ratio: Tox21 HCT-116 p53 Agonism Beta-lactamase Assay, Ratio, Phase 4 (AID 2283601; active = hit-call score of the fitted dose curve at least 0.9, where 1 is the maximum)
Summary of the method: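 HCT116 cells carrying an inducible beta-lactamase reporter were plated at 4000 cells/well, rested 5 h, then exposed to compounds in DMSO (217-fold dilution) for 16 h at 37C. CCF4-AM substrate was loaded 2 h at room temperature; 460/530 nm emission ratio scored gain-of-signal versus DMSO.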

[18] = biological target: Heat shock factor protein 1 (Homo sapiens) (UniProt Q00613); assay: ATG_HSE_CIS: Attagene CIS-FACTORIAL HepG2 Assay for human Heat Shock Transcription Factor 1 (HSE) (AID 2282953); conditions: HepG2 HSE cis-reporter, Attagene RNA transcription; actives raise or lower the signal
Heat shock factor protein 1 (Homo sapiens), sequence (Q00613 whole entry, looked up): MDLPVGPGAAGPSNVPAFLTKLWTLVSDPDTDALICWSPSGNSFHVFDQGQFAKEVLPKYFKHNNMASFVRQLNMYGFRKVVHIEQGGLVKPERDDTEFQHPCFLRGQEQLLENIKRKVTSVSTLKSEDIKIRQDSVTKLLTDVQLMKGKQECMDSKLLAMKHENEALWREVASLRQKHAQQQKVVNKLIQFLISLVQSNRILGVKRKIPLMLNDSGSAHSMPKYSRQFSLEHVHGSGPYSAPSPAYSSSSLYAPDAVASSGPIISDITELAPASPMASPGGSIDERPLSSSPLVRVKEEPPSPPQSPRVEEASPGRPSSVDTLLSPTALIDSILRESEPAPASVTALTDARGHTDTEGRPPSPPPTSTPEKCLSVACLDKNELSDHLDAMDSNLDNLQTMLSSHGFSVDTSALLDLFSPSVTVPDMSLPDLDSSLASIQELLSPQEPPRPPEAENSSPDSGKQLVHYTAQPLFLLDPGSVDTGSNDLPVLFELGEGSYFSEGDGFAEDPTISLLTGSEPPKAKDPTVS
Summary of the method: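 Reporter mRNA induction in HepG2 is measured 24 h after dosing, using transiently transfected multiplexed cis-regulated reporter units. Signal comes from capillary electrophoresis of labelled RT-PCR products, with DMSO as negative control.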

[19] = ATG_M_06_TRANS: Attagene TRANS-FACTORIAL HepG2 Assay for M06 Transcription Factor (Internal Marker) (AID 2282983; active = hit-call score of the fitted dose curve at least 0.9, where 1 is the maximum;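 also: reporter transcript level by RT-PCR then capillary electrophoresis fluorescence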); conditions: HepG2 Attagene TRANS M06 internal marker reporter
Summary of the method: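 Background-control reporter readout: after 24 h chemical exposure of transiently transfected HepG2 (GAL4-UAS reporter units), mRNA quantified by RT-PCR with fluorescent labeling and capillary electrophoresis. Gain-of-signal fitting against DMSO baseline.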

[20] = biological target: Nuclear receptor subfamily 4 group A member 2 (Homo sapiens) (UniProt P43354); assay: ATG_NURR1_TRANS: Attagene TRANS-FACTORIAL HepG2 Assay for human Nuclear Receptor Related Protein 1 (NURR1) (AID 2282985; active = hit-call score of the fitted dose curve at least 0.9, where 1 is the maximum); conditions: HepG2 Attagene TRANS reporter, mRNA readout
Nuclear receptor subfamily 4 group A member 2 (Homo sapiens), sequence (P43354 whole entry, looked up, the tested form may be a part): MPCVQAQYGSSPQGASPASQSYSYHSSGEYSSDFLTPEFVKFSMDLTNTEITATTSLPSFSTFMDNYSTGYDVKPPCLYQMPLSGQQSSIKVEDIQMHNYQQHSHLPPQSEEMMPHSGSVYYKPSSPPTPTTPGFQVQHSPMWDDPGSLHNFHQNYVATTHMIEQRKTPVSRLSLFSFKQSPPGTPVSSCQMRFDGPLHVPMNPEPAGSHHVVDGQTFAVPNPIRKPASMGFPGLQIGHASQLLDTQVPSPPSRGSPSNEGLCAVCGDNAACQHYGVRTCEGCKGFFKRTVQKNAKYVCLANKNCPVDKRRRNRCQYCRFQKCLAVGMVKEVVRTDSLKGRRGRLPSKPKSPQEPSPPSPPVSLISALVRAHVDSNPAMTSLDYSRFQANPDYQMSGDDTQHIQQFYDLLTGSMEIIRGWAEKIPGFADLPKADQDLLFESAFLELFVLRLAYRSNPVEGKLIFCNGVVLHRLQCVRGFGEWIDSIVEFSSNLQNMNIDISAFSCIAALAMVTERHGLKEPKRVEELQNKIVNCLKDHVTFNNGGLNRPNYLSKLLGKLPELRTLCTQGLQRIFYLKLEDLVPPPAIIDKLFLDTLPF
Summary of the method: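 Chimeric NR-Gal4 proteins were expressed in human HepG2 cells bearing GAL4-UAS reporter units, and induced reporter mRNA was quantified 24 h post-dosing by RT-PCR and capillary electrophoresis.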

Measured: AC50

CC(C)C(=O)Cl
inactive: [1] | [2] | [3] | [4] | [5] | [6] | [7] | [8] | [9] | [10] | [11]

C=CCO
not listed: [1] | [4] | [8] | [9] | [11] | [18] | [19] | [20]
inactive: all other assays above

CNC(=N[N+](=O)[O-])NCC1CCOC1 (centres undefined)
not listed: [2] | [8] | [11] | [14] | [20]
inactive: all other assays above

CCCCOC(=O)CCC(=O)OCCCC
inactive: [4] | [5] | [18] | [7] | [12] | [8] | [19] | [20] | [16] | [17]

CC1CCCC1.[C-]#[O+].[C-]#[O+].[C-]#[O+].[Mn]
not listed: [4] | [7] | [18] | [19] | [20]
inactive: all other assays above

O=[N+]([O-])c1cc([N+](=O)[O-])c2ccccc2c1
not listed: [2] | [14]
inactive: all other assays above

O=c1c2ccccc2c(=O)c2c1cc(Cl)c1[nH]c3c([nH]c12)c(Cl)cc1c(=O)c2ccccc2c(=O)c13
not listed: [2] | [7] | [10] | [15] | [18]
inactive: all other assays above

O=C(CCl)c1ccccc1
active: [3] 8.88 µM | [4] 18.8 µM | [15] 64.3 µM
inactive: [5] | [6] | [7] | [8] | [9] | [19] | [20] | [10] | [14] | [15] | [16] | [17]

C[N+](=O)[O-]
inactive: [1] | [3] | [18] | [7] | [8] | [9] | [19] | [10] | [11] | [17]

O=S(=O)(c1ccccc1)c1ccccc1
not listed: [3] | [5] | [19] | [20]
inactive: all other assays above

O=S(=O)(O)O
not listed: [3] | [6] | [8] | [12] | [14] | [15] | [16] | [17]
inactive: all other assays above
